# Measurements reported in the supplement of paper PMC11417369.
# In all, about 25,000 sequences were measured (“ln(normalized median fluorescence intensity)”: median about 9.3, highest 2% from about 10 on). The list comes from a sample in which the highest values are over-represented; it also holds similar and randomly drawn sequences.
# Tested on: PF3D7_0420300 AP2 domain 1 (GST-tagged)
# Experiment: gcPBM binding intensity (ln(normalized median fluorescence intensity)); higher = stronger DNA binding
# How it was run: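 Binding intensity is defined as the maximum Masliner-normalised natural-log median intensity across replicate spots for either probe orientation. It was measured on an Agilent 4 × 180k array of primer-extended double-stranded 36-bp intergenic genomic probes and negative controls, to which GST-tagged P. falciparum DNA-binding domains made in E. coli were applied for 1 h in 1× PBS with 1% milk, 0.2 mg/ml BSA, 0.5% salmon testes DNA and 0.03% Triton X-100. Detection was by Alexa488 anti-GST antibody and scanning at 488 nm.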
row,Sequence,gcPBM binding intensity (ln)
1,TTGTTCTAATATATTGCACACGTAAAAATATAGGTA [CACACA_site8195],9.3
2,ATATATATTTTTATTTGTACATAATTTTTTTTGTGA [XGTACX_site6378],9.21
3,ATTCTACACCCACATACACACATATATATATATATA [CACACA_site3426],9.84
4,CACGCACGCACATACACACACATACACATATAAATA [CACACA_site6907],9.95
5,AAAAATTATAGAAAAGTGCAATACATGTTACACCAT,9.28
6,AATACATACGGACACACACACACATATATATATATA [CACACA_site5884],10.2
7,ATAATATCATCAAACGCACACATACATAAATATATT [CACACA_site5230],9.55
8,TATATATGTAGACGTTGTACTTTTTTGTAAGTTTAA [XGTACX_site5638],9.13
9,AAAAAAAAAAAAAACACACACACACCCATACAAAAT [CACACA_site1446],10.1
10,AAATAAATAATAAATAAATAAATAAAATACCAAATA [GTGCAC_negctrl_site620],9.6
11,CAATATAAAAAACACACACACAAACATATATTTATA [CACACA_site3703],10.1
12,TTGCTTATTAAATGGGGTACATTATATATATATATA [XGTACX_site2515],9.49
13,ACAAAAAAAAACGTGGTGCATTAATAATATTGTATA [GTGCAC_site9469],9.43
14,ACAAAATATACAAAATGTACAAAATTTACAAAATAT [XGTACX_site6466],9.43
15,CACAGACACGGACACACACACACACCGATATATATA [CACACA_site4353],10.3
16,CACAAAAATAAACACACACACATATATATATATATA [CACACA_site4704],9.75
17,CACGCGCACCAACACACACACACACCCATATATATA [CACACA_site2204],10.3
18,CATATACGCAAACACACACACATATATATATATATA [CACACA_site501],10
19,TTTTTTTTTTTTGTCACACATATGGAATATATCTAT [CACACA_site5899],9.26

row,Sequence,gcPBM binding intensity (ln)
1,TATTGTATGGTAGGATATGATGTTATTTGTTATAAT [CACACA_negctrl_site202],9.45
2,CATATAAGACAAAAGGTGCAATTTTAATGCTTTTAT [GTGCAC_site9432],9.31
3,TGACATAATGTGTGTAGTACATATATCGTTATTTGA [XGTACX_site5152],9.46
4,TAAACAGACATATAAACACACATACATACATACATA [CACACA_site7215],9.56
5,TATATTGATGATGATAGTACGTATGATTAGAAAAAA [XGTACX_site8989],9.18
6,CAAACACCCAAACACACACACACATACATACATACA [CACACA_site8044],10.2
7,TATATACATAGACACCCACACACAAAAAAAAAAAAA [CACACA_site8186],9.75
8,AAAAAAAAAAAAAACACACACACACCCAAATATATA [CACACA_site1169],10.1
9,AATGGCAAAATAGGCACACACACATATACAGATATA [CACACA_site4726],10.1
10,TATATATAGAAACACACACACACATATATATATATT [CACACA_site2539],10.1
11,AACACGCACAGACACACACACAAAAATGATTAAAAA [CACACA_site7195],9.67
12,GTAGAGCATAATAAAACACACACATACATACATATA [CACACA_site8217],9.84
13,TATACAGACAGACACACACACATATATATATATATA [CACACA_site1734],9.82
14,CTCTTGTCATTTTGCACACACACATGTATAGGTTAT [CACACA_site3057],10.2
15,AAAAAAAAAAAAAACACACACACACCCAAATACATA [CACACA_site708],9.87
16,TATATAACTGTCTTCACACACACATATAAATAAATA [CACACA_site7317],9.77
17,ATCTATAAATTTCCACGTACATATATATATATATAT [XGTACX_site4502],9.32
18,AAAACACGCGGACACACACACACACGCCCACATATA [CACACA_site7105],10.4
19,AAAAAAAAAAAAAAATGTACATATATATATATATTA [XGTACX_site7330],8.98

row,Sequence,gcPBM binding intensity (ln)
1,ATATTATTATTAGTTTCACACATTTAATGAAACTAA [CACACA_site5677],9.03
2,ATACATATATATAGGTGTACATATAATATATATATA [XGTACX_site2228],9.35
3,AAAAAAAAAAAAAAGGTGCATACTTTGAATTAATAT [GTGCAC_site9401],9.2
4,TATACACATATATAAACACACAAAAAAAAAAAAAAA [CACACA_site7041],9.38
5,TGCAAAAAATTCCACACACACACACCCATATAAATA [CACACA_site1230],10
6,AGTATAAATATATTATGTACATATATATTATACTTA [XGTACX_site2623],9.09
7,AAACCGTGGGAGCACACACACACACCGACACATATA [CACACA_site4338],10.1
8,TAAAAAAGAACAGAAACACACAAATAAAATAAAATT [CACACA_site1758],10
9,ATATGTTTATTAAATGCATGTCAAGACTTAAGATAT [TGCATGCA_site329],9.24
10,TCATAATGAAAACAAGCACACATACATAAAATAAAA [CACACA_site9069],9.7
11,TATTATCTCTTATGAACACACATTTTTATTTTCAAA [CACACA_site3353],9.31
12,AAAATACACGCATACACACACACACGCGCACATATA [CACACA_site6448],10.3
13,AGATAAAATAAATACACACACATAAATACGTACAAA [CACACA_site4739],10.2
14,TAATTTTTGAAACACACACACATATATATATATATA [CACACA_site94],9.71
15,TATTTTATTTTTTTATGTACACAAAAAAAAAAAAAA [XGTACX_site945],8.63
16,TATAAGAAAAATAACACACACATAAACATATATACA [CACACA_site2785],10.2
17,AATACAATTTATAACACACACACAAGAATACCTATA [CACACA_site6705],10.3
18,TTTATATTATTTTAAACATGCACAAGTATAATTTAT [TGCATGCA_site233],8.97
19,TTTTTTTCACAAAATACACACAATATATTTTATATC [CACACA_site1138],9.25
